Source: article PMC13541613, “GHT-SELEX demonstrates unexpectedly high intrinsic sequence specificity and complex DNA binding of many human transcription factors”

Legend:
Test in all cases: HT-SELEX; 20 mM HEPES pH 7, 140 mM KCl, 5 mM NaCl, 1 mM K2HPO4, 2 mM MgSO4, 100 uM EGTA, ZnSO4, 0.1% Tween20; room temperature, 1 h; high values mean tight binding
Conditions in all cases: protein: ivt; tags: eGFP (N-terminal); dsDNA, one strand shown
[1] = target: ZNF721 full-length (Homo sapiens, UniProt Q8TF20-2 1-923)
Sequence of ZNF721 full-length (Q8TF20 other isoform, or with tags, fused parts or gaps): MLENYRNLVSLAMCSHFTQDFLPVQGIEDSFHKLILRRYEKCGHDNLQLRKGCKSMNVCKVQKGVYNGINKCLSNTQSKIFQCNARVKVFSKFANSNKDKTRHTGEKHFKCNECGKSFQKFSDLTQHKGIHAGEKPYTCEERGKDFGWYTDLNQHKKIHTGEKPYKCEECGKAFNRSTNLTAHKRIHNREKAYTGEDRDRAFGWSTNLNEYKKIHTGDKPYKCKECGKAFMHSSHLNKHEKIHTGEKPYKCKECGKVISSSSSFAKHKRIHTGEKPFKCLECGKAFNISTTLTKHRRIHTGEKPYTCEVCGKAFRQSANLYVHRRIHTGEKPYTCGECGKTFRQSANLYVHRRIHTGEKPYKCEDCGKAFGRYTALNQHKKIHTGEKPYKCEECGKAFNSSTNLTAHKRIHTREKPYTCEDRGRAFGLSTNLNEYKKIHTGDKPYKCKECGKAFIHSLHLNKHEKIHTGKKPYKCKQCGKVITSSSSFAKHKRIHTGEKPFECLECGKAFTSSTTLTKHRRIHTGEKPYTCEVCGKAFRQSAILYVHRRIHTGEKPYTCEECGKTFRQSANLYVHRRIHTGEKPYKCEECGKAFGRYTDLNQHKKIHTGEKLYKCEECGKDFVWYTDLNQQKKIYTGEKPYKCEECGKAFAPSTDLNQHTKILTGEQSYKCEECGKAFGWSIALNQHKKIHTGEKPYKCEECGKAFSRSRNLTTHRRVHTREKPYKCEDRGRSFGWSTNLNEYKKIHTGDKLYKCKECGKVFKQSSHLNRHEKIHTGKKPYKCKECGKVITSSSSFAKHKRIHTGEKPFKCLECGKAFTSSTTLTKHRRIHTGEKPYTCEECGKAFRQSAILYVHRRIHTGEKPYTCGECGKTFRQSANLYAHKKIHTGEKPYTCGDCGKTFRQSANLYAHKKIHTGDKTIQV
Method in brief: (§1)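 The binding signal is a relative k-mer count in selected reads, and higher values mean tighter binding. To obtain these reads, bead-bound tagged transcription factor (full-length or DNA-binding-domain fragment, produced in HEK293 lysate or cell-free extract) was mixed with a randomized 40-base DNA library for 1 h at room temperature in low-stringency HEPES/KCl buffer with Tween20. Bound DNA was recovered by washing and heat elution, PCR-amplified through successive cycles and sequenced on Illumina (~3 million 60 bp reads per sample).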

[2] = target: ZNF721 DBD1 (Homo sapiens, UniProt Q8TF20-2 29-461)
Sequence of ZNF721 DBD1 (Q8TF20 17-449): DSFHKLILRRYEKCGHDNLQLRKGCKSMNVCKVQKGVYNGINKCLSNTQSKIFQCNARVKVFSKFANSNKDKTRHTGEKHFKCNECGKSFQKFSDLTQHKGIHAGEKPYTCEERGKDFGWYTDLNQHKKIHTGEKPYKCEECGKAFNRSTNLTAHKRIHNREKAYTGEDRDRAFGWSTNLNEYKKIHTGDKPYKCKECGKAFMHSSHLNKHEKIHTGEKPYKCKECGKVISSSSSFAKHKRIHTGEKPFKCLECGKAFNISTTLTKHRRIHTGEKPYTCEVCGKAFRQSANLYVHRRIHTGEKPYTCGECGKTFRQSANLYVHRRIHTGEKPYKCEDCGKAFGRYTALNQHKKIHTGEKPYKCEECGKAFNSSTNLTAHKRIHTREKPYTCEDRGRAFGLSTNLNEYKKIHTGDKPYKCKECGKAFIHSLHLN
Method in brief: as §1

[3] = target: ZNF721 DBD2 (Homo sapiens, UniProt Q8TF20-2 395-923)
Sequence of ZNF721 DBD2 (Q8TF20 383-911): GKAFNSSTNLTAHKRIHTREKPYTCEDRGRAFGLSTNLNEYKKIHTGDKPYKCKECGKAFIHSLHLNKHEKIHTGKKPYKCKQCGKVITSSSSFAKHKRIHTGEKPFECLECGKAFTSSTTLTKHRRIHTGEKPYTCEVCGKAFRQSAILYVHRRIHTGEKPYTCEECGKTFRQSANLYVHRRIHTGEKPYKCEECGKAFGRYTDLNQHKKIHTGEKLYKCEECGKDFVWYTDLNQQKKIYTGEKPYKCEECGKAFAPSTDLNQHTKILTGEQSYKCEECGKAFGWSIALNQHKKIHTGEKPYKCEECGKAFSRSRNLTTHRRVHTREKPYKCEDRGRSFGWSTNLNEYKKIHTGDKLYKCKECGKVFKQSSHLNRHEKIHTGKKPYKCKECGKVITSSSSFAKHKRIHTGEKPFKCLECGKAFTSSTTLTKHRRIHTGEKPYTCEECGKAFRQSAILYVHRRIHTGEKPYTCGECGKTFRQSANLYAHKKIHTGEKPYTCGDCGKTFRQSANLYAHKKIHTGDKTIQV
Method in brief: as §1

Row | Sequence | binding signal [1] [relative 10-mer count] | binding signal [2] [relative 10-mer count] | binding signal [3] [relative 10-mer count]
1 | CCCCCCCCGC | 0.151 | 0.00399 | 0.0024
2 | CCCTCCCACC | 0.265 | 0.0161 | 0.00755
3 | CATCCCCACC | 0.126 | 0.0072 | 0.0188
4 | CCGCCCCCGC | 0.127 | 0.00491 | 0.0018
5 | ACCCCCTCCC | 0.158 | 0.00807 | 0.00503
6 | CCCTCCCCTC | 0.142 | 0.00679 | 0.0129
7 | CCCCTCACCC | 0.187 | 0.00711 | 0.00503
8 | CCCCCACACC | 0.231 | 0.00821 | 0.00779
9 | GCCCCCGCCC | 0.146 | 0.00527 | 0.00132
10 | AAACAGCGTA | 0.378 | 0.00115 | 0.468
11 | ACCCCCCCAC | 0.169 | 0.00697 | 0.00695
12 | CCGCCCCTCC | 0.151 | 0.00624 | 0.00312
13 | CACAAAAAAA | 0.181 | 0.0107 | 0.0847
14 | ACGAAAAAAG | 0.126 | 0.0251 | 0.0417
15 | CCACAAAAAA | 0.125 | 0.00615 | 0.0663
16 | TCCCCACCCA | 0.122 | 0.00495 | 0.00431
17 | AAAAGCAGTC | 0.111 | 0.00225 | 0.105
18 | AAAAAAGGTA | 0.109 | 0.00752 | 0.0674
19 | CCCACCCCGA | 0.132 | 0.00404 | 0.00192
20 | CCCCTCCCCA | 0.188 | 0.00734 | 0.00455

Row | Sequence | binding signal [1] [relative 10-mer count] | binding signal [2] [relative 10-mer count] | binding signal [3] [relative 10-mer count]
21 | CACCGTCCCC | 0.111 | 0.0039 | 0.00252
22 | CCCCAACCCA | 0.13 | 0.00482 | 0.00384
23 | CCACCACCAC | 0.19 | 0.00688 | 0.00647
24 | CACCAACCCC | 0.123 | 0.00404 | 0.00407
25 | CACCCCGACC | 0.113 | 0.00335 | 0.00216
26 | CGCCCTCCCC | 0.172 | 0.0066 | 0.00252
27 | GAAAAAAACA | 0.2 | 0.00289 | 0.165
28 | GCCCCCCCCC | 0.112 | 0.00367 | 0.00276
29 | CACCCCCACC | 0.308 | 0.0129 | 0.0102
30 | ACCGCCACCC | 0.111 | 0.00335 | 0.00192
31 | CCACTCCCCC | 0.12 | 0.00436 | 0.00144
32 | CCCGCCCACC | 0.259 | 0.0105 | 0.0024
33 | CCTGCCCCCC | 0.103 | 0.00454 | 0.00132
34 | AAAGCATACC | 0.143 | 0.0247 | 0.0344
35 | AAAAACAGTA | 0.176 | 0.00119 | 0.212
36 | CCCCACACCA | 0.118 | 0.00417 | 0.00575
37 | CCACCCCCCA | 0.272 | 0.0103 | 0.00443
38 | CCCCCCCCAA | 0.109 | 0.00316 | 0.00288
39 | GCATACCCAC | 0.132 | 0.00899 | 0.154
40 | AAGCTATCCC | 0.172 | 0.105 | 0.0012

Row | Sequence | binding signal [1] [relative 10-mer count] | binding signal [2] [relative 10-mer count] | binding signal [3] [relative 10-mer count]
41 | CCACCCACCG | 0.143 | 0.00615 | 0.00731
42 | CCCGACCCCC | 0.178 | 0.00628 | 0.00144
43 | CCCCCACCAA | 0.115 | 0.00431 | 0.00443
44 | CCCCCCATCC | 0.15 | 0.00509 | 0.00419
45 | CTTCATACTC | 0.167 | 0.271 | 0.00132
46 | AGGCAACACT | 0.174 | 0.00697 | 0.391
47 | ACCCACCTCC | 0.125 | 0.00505 | 0.00527
48 | GCCCCACCCA | 0.13 | 0.00404 | 0.00515
49 | CCACCCCAAC | 0.162 | 0.00601 | 0.00659
50 | CAGCATCCCC | 0.143 | 0.00165 | 0.154
51 | ACAAAAAAAA | 0.179 | 0.0167 | 0.0899
52 | CCGCCACCCC | 0.307 | 0.0102 | 0.0018
53 | AGGGTTTCCA | 0.106 | 0.00128 | 0.201
54 | CGCACCACCC | 0.108 | 0.00381 | 0.00695
55 | AGGGGGAGGG | 0.145 | 0.00752 | 0.00515
56 | CGCCACCACC | 0.108 | 0.00468 | 0.00384
57 | ACCCACCCTC | 0.132 | 0.00541 | 0.00647
58 | GGGGCGGGGA | 0.131 | 0.00633 | 0.00264
59 | CCCACCCTCC | 0.252 | 0.0121 | 0.0115
60 | CCCCCCCTCC | 0.208 | 0.00982 | 0.00336
